Data as given in PubChem BioAssay (NCI).
“And” between values parts separate entries of the source, which are not always exact repeats. Identical values can stand only once. Compounds without any hit were thinned out: in the full panel of roughly 79,000, 15% have a hit. A structure can be active in one record and inactive in another. The source made the active and inactive calls. No stated cut-off is given here; in the data, active means growth inhibition above about 70%; inactive means the rest.

Assays:
[1] = NCI Yeast Anticancer Drug Screen. Data for the rad50 strain (AID 155);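 further: 0% = growth of vehicle-only cultures of the same strain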; settings: S. cerevisiae rad50 strain growth inhibition, stronger effect = higher value
In short: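 Growth of the mutant yeast was measured after compound exposure and referenced to vehicle-treated cultures.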

[2] = NCI Yeast Anticancer Drug Screen. Data for the mec2-1 strain (AID 157); settings: S. cerevisiae mec2-1 strain, stronger effect = higher value
In short: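 Mutant yeast (mec2-1) grown with compound; growth inhibition relative to vehicle control reported.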

[3] = NCI Yeast Anticancer Drug Screen. Data for the sgs1 mgt1 strain (AID 161);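 further: 0% = growth of cultures given vehicle only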; settings: S. cerevisiae sgs1 mgt1 strain, stronger effect = higher value
In short: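 This yeast growth screen uses a strain with defined DNA-repair lesions; compound-treated growth is compared with vehicle-treated growth.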

[4] = NCI Yeast Anticancer Drug Screen. Data for the cln2 rad14 strain (AID 165);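 further: 0% = growth equal to vehicle treated cultures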; settings: S. cerevisiae cln2 rad14 strain, stronger effect = higher value
In short: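 Readout is yeast growth inhibition versus vehicle-treated controls, using a strain with cln2 and rad14 alterations exposed to compound.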

[5] = NCI Yeast Anticancer Drug Screen. Data for the bub3 strain (AID 167); settings: S. cerevisiae bub3 mutant strain, stronger effect = higher value
In short: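 Whole-cell yeast assay. The mutant strain was incubated with compounds, and growth inhibition was determined by comparison with vehicle-treated cells.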

[6] = NCI Yeast Anticancer Drug Screen. Data for the mlh1 rad18 strain (AID 175); settings: S. cerevisiae mlh1 rad18 strain growth inhibition, stronger effect = higher value
In short: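 Genetically defined yeast (DNA repair-deficient) exposed to compounds; growth inhibition determined relative to vehicle.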

[7] = at 5.0 µM (retest, dose inferred, filed as 0.5)
[8] = at 50.0 µM (retest, dose inferred, filed as 5.0)

Structure (SMILES) | growth inhibition [1, 7] | growth inhibition [1, 8] | growth inhibition ([1]; at 50.0 µM) | growth inhibition [2, 7] | growth inhibition [2, 8] | growth inhibition ([2]; at 50.0 µM) | growth inhibition [3, 7] | growth inhibition [3, 8] | growth inhibition ([3]; at 50.0 µM) | growth inhibition [4, 7] | growth inhibition [4, 8] | growth inhibition ([4]; at 50.0 µM) | growth inhibition [5, 7] | growth inhibition [5, 8] | growth inhibition ([5]; at 50.0 µM) | growth inhibition [6, 7] | growth inhibition [6, 8] | growth inhibition ([6]; at 50.0 µM)
CC(c1ccccc1)c1ccc(O)cc1 (stereo not drawn) | 0% (inactive) | 73% (active) | 46.9% (inactive) and 86.5% (active) | -3% (inactive) | 57% (inactive) | 33.2% (inactive) and 81% (active) | -1% (inactive) | 49% (inactive) | 6.55% (inactive) and 85.7% (active) | 0% (inactive) | 56% (inactive) | 24.6% (inactive) and 65.2% (inactive) | -9% (inactive) | 51% (inactive) | 40.4% (inactive) and 66.4% (inactive) | 0% (inactive) | 90% (active) | 53.2% (inactive) and 92.3% (active)
c1ccc(C(c2ccccc2)n2ccnc2)cc1 | -95% (inactive) | -13% (inactive) | 76.2% (active) | -11% (inactive) | 18% (inactive) | 60% (inactive) | -23% (inactive) | 37% (inactive) | 43.5% (inactive) | -27% (inactive) | -21% (inactive) | 66.6% (inactive) | -57% (inactive) | 2% (inactive) | 59.4% (inactive) | -72% (inactive) | 1% (inactive) | 80.7% (active)
CCCCCC(C)c1ccc(O)c(C)c1 (stereo not drawn) | 49% (inactive) | 94% (active) | 81.7% (active) | 49% (inactive) | 95% (active) | 56.2% (inactive) | -10% (inactive) | 43% (inactive) | 68.9% (inactive) | 41% (inactive) | 75% (active) | 61.7% (inactive) | 32% (inactive) | 55% (inactive) | 86.1% (active) | 45% (inactive) | 99% (active) | 72.5% (active)
CC1(C)OC2C(O)C(O)C3OC(C)(C)OC3C2O1 (stereo not drawn) | -20% (inactive) | 6% (inactive) | 6% (inactive) and 7.9% (inactive) | -13% (inactive) | 2% (inactive) | 9.35% (inactive) and -8.1% (inactive) | -6% (inactive) | 2% (inactive) | 14.4% (inactive) and 6.4% (inactive) | -1% (inactive) | 0% (inactive) | 74.1% (active) and -2.4% (inactive) | 2% (inactive) | 2% (inactive) | 61% (inactive) and 15.4% (inactive) | 25% (inactive) | 15% (inactive) | 44% (inactive) and 9.25% (inactive)
O=C1C(CN(Cc2ccccc2)Cc2ccccc2)CCCC1CN(Cc1ccccc1)Cc1ccccc1 (stereo not drawn) | 4% (inactive) | 17% (inactive) | 90.6% (active) and -1.45% (inactive) | -3% (inactive) | 22% (inactive) | 73% (active) and 25.6% (inactive) | 4% (inactive) | 46% (inactive) | 72.7% (active) and 21.9% (inactive) | -20% (inactive) | 7% (inactive) | 23.6% (inactive) and 67.8% (inactive) | -16% (inactive) | 47% (inactive) | 83.2% (active) and 21.4% (inactive) | -3% (inactive) | 58% (inactive) | 80.8% (active) and 14.2% (inactive)
CN(C)Cc1c(O)ccc2ccccc12 | 2% (inactive) | 89% (active) | -32.9% (inactive) and 45% (inactive) | 1% (inactive) | 98% (active) | -33% (inactive) and 90.2% (active) | 2% (inactive) | 97% (active) | -52.2% (inactive) and 43.4% (inactive) | -6% (inactive) | 96% (active) | -18.8% (inactive) and 85.1% (active) | 0% (inactive) | 97% (active) | -32.4% (inactive) and 23.8% (inactive) | 2% (inactive) | 99% (active) | -32.2% (inactive) and 39.2% (inactive)
O=c1cc[nH]c2ccccc12 | 34% (inactive) | 81% (active) | 13.5% (inactive) and 0% (inactive) | 24% (inactive) | 63% (inactive) | 1.25% (inactive) and -3.85% (inactive) | 16% (inactive) | 64% (inactive) | -6.85% (inactive) and 7.5% (inactive) | 6% (inactive) | 48% (inactive) | 7.35% (inactive) and -24.1% (inactive) | 71% (active) | 98% (active) | -1.2% (inactive) and -1.85% (inactive) | 50% (inactive) | 88% (active) | 0.7% (inactive) and 0.35% (inactive)
Cc1cc(=O)[nH]c2ccc(Cc3ccc(N)cc3)cc12 | -3% (inactive) | 12% (inactive) | 6.25% (inactive) and 15.6% (inactive) | 9% (inactive) | 22% (inactive) | 1.7% (inactive) and 0.45% (inactive) | 15% (inactive) | 27% (inactive) | 14.6% (inactive) and 1.2% (inactive) | 0% (inactive) | -2% (inactive) | 13.2% (inactive) and 31.4% (inactive) | 3% (inactive) | 10% (inactive) | 19.1% (inactive) and -13.5% (inactive) | 21% (inactive) | 22% (inactive) | 11.8% (inactive) and -1% (inactive)
O=C(NO)c1cccnc1 | 2% (inactive) | 3% (inactive) | 66.3% (inactive) | 2% (inactive) | -1% (inactive) | 16.1% (inactive) | -4% (inactive) | -3% (inactive) | 29.1% (inactive) | 1% (inactive) | 0% (inactive) | 14.8% (inactive) | 4% (inactive) | -2% (inactive) | 11.8% (inactive) | 3% (inactive) | 5% (inactive) | 16.4% (inactive)
Cc1c(C)c(CCl)c(C)c(C)c1CCl | 53% (inactive) | 95% (active) | 87.7% (active) | 71% (active) | 96% (active) | 86% (active) | 1% (inactive) | 43% (inactive) | 75.2% (active) | 34% (inactive) | 84% (active) | 72.5% (active) | 14% (inactive) | 39% (inactive) | 61.5% (inactive) | 66% (inactive) | 95% (active) | 82% (active)
O=[N+]([O-])c1cccc2nc3ccccc3c(NCCN(CCO)CCO)c12 | 81% (active) | 94% (active) | 71% (active) | 88% (active) | 98% (active) | 73.4% (active) | 91% (active) | 98% (active) | 52.5% (inactive) | 95% (active) | 99% (active) | 84.8% (active) | 79% (active) | 99% (active) | -17.6% (inactive) | 90% (active) | 96% (active) | 58% (inactive)
O=C1NS(=O)(=O)c2ccccc21 | -9% (inactive) | -81% (inactive) | 23.3% (inactive) and 33% (inactive) | -30% (inactive) | -32% (inactive) | 13.6% (inactive) and -8.5% (inactive) | -11% (inactive) | -43% (inactive) | -12.1% (inactive) and 24.2% (inactive) | -2% (inactive) | -17% (inactive) | 47.5% (inactive) and 29.4% (inactive) | -29% (inactive) | -122% (inactive) | 30.9% (inactive) and 50.3% (inactive) | -6% (inactive) | -43% (inactive) | -19.4% (inactive) and 20.9% (inactive)
O=C(NCCCCCCNC(=O)n1cc(F)c(=O)[nH]c1=O)NCCCOCCOCCOCCOCCOCCOCCOCCOCCOCCOCCOCCOCCOCCOCCOCCOCCOCCOCCOCCOCCOCCCNC(=O)C(O)C(O)C(OC1OC(CO)C(O)C(O)C1O)C(O)CO (stereo not drawn) | 11% (inactive) | 95% (active) | 74.3% (active) | 7% (inactive) | 78% (active) | 89% (active) | 30% (inactive) | 81% (active) | 81.5% (active) | 16% (inactive) | -5% (inactive) | 27.1% (inactive) | 1% (inactive) | 4% (inactive) | 48.4% (inactive) | 19% (inactive) | 97% (active) | -10.2% (inactive)
Cc1cc(/C=C/C2CCC3CC(C)CCC3N2CCO)c(C)n1-c1ccccc1 (stereo not drawn) | 16% (inactive) | 95% (active) | 99.1% (active) | 19% (inactive) | 99% (active) | 98.8% (active) | 26% (inactive) | 100% (active) | 99.2% (active) | 12% (inactive) | 90% (active) | 98.8% (active) | 21% (inactive) | 98% (active) | 98% (active) | 17% (inactive) | 97% (active) | 97.9% (active)
CCCCN(C(=O)CCl)c1ccccc1 | 2% (inactive) | 13% (inactive) | 50.3% (inactive) | -1% (inactive) | 9% (inactive) | 19.1% (inactive) | -4% (inactive) | 3% (inactive) | 54.2% (inactive) | 1% (inactive) | 5% (inactive) | 20% (inactive) | -9% (inactive) | -16% (inactive) | 34.9% (inactive) | 0% (inactive) | 10% (inactive) | 73.7% (active)
COc1cccc(OCCC#N)c1 | 2% (inactive) | 27% (inactive) | -6.7% (inactive) and 72.8% (active) | -1% (inactive) | 0% (inactive) | 4.05% (inactive) and 4.85% (inactive) | -1% (inactive) | 12% (inactive) | -5.2% (inactive) and 31.4% (inactive) | -7% (inactive) | -1% (inactive) | -34.8% (inactive) and 20.4% (inactive) | -6% (inactive) | -5% (inactive) | -8.35% (inactive) and -22.1% (inactive) | 4% (inactive) | 19% (inactive) | -1.9% (inactive) and 44.9% (inactive)
